KDM5B inh – Primary screen for KDM5B Histone Demethylases FDH-coupled qHTS; actives 2.6% (n = 220,000); Potency, µM (series often up to 57.7 µM), usual class: inhibitors; Lysine-specific demethylase 5B (Homo sapiens), Q9UGL1; KDM5B demethylase, FDH-coupled NADH fluorescence (FDH is formaldehyde dehydrogenase); active means well fitted inhibition curve with a large enough effect; further: nearly all actives have a fitted effect of over 70% in size
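Compound dilutions met 200 nM (final) KDM5BΔAP for 10 min at room temperature before substrate addition. The substrate mix held 12.5 µM H3K4me3 with cofactors 25 µM α-ketoglutarate and 50 µM Fe²⁺. NADH signal gain over 30 min defined activity.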
A number is an active result; . = inactive. Shown is part of a subset that was picked to be rich in hits.

SMILES	KDM5B inh
COC[C@@H]1CN(c2ncccn2)C[C@H]1C(=O)NCc1ccccn1	14µM
O=C(Nc1ccc(Cl)cc1Cl)c1cnn2ncccc12	35µM
CCCn1c(=O)[nH]c(=O)c2c1nc(-c1cccc(OC)c1OC)n2CCN1CCOCC1	.
COCCNC(=O)CCc1cc2cc(OC)ccc2[nH]c1=O	32µM
COC(=O)c1ccc(C2NC(=S)NC(C)=C2C(=O)OC(C)C)cc1 (stereo not given)	.
Fc1cc(Cl)ccc1C1c2nc[nH]c2CCN1Cc1ccccn1 (stereo not given)	.
Cn1cc(-c2cccnc2)c2nc(COc3ccccc3)cn2c1=O	.
COc1ccccc1-c1nnc(SCC(=O)N2CCN(C(C)=O)CC2)n1N	.
CCOCC(=O)N1CCC(Nc2cccn3ncnc23)CC1	16µM
Cn1cnnc1CC1CCN(C(=O)CCc2nc3ccccc3[nH]c2=O)CC1	25.1µM
COc1ccc(NC(=O)c2nn(-c3ccccc3)ccc2=O)c(OC)c1	.
COc1ccc(-c2nc3cc(C)ccc3cc2CN2CCC(NC(C)=O)C2)cc1 (stereo not given)	20µM
Cc1ccc(CN(C(=O)c2ccco2)c2ccc(CC(=O)NCC(C)C)cc2)cc1	.
CC(C)c1nc2c(c(-c3ccc(Cl)cc3)n1)CCN(CC1CCCCC1)CC2	35µM
Cc1cc(C)c(S(=O)(=O)N2CCCC(C(=O)NC3CC3)C2)c(C)c1 (stereo not given)	.
Cn1cc(-c2cn(C)c(=O)n3cc(COc4ccccc4)nc23)cn1	.
COc1ccc(C(=O)N2CCCn3cc(-c4ccccc4)nc32)cn1	.
Cc1cc(C)cc(C(=O)OCCN(C)C2CN(Cc3cn(Cc4ccccc4C(F)(F)F)nn3)S(=O)(=O)C2)c1 (stereo not given)	.
Cc1ccnc(NS(=O)(=O)c2ccc3c(c2)CCO3)c1	.
COc1ccc(-n2nc(C(=O)NCC(=O)Nc3cc(OC)c(OC)c(OC)c3)c3ccccc3c2=O)cc1Cl	.
CNC(=O)[C@@H]1CN(S(=O)(=O)c2cccnc2)C[C@H]1C1CCN(C)CC1	.
COc1cccc(C(=O)N2[C@@H]3CC[C@H]2CC(NC(=O)c2cnc(C)cn2)C3)c1 (stereo not given in full)	.
Cc1sc2cc(C(=O)NCc3ccncc3)[nH]c2c1CN1CCCCC1	.
O=C(NCc1nnc2c(-c3nc(C4CC4)no3)cccn12)c1cccc(F)c1	25µM
O=C(O)Cn1nc(-c2ccccc2)c2ccccc2c1=O	.
SMILES	KDM5B inh
Cc1ccc(-c2ccc3nnc(CNC(=O)c4cccn4C)n3n2)cc1C	.
COc1cccc(CN[C@H]2[C@H](O)[C@H](O)C[C@@H]2c2ccc(C(F)(F)F)nc2)c1	.
Cc1cc(C)c(C#N)c(SCCN2CCOCC2)n1	.
COc1ccc(-c2cn3c(n2)N(C(=O)Cc2ccccc2)CCC3)cc1	.
CCc1cc2c(cc3c(=O)n(CC(=O)NCCc4ccc(OC)cc4OC)nc(CC)n32)s1	.
CN(C)c1ncc2c(n1)C(C)(C(=O)NCC1CC1)CCC2 (stereo not given)	32µM
CNC(=O)c1ccc(-c2nc(CN3CCN(C(=O)Nc4ccc(OC)cc4OC)CC3)c(C)o2)cc1	.
COc1ccccc1-n1cc(-c2ccnc(N3CC(n4cccn4)C3)n2)cn1	31.6µM
CCCCCn1c(CN2CCCC(C)C2)nc2c1c(=O)n(C)c(=O)n2C (stereo not given)	.
CCOc1cc(=O)n2c(c1C(=O)Nc1ccc(Cl)cc1Cl)CCCC2	.
O=C(c1cc(Cl)ccc1Cl)N1CCC(CN2CCOCC2)CC1	.
Cc1cccc(-c2noc(CCC(=O)N3CCC(C)(c4noc(-c5ccncc5)n4)CC3)n2)c1	.
Cc1ccccc1-c1nccc2ccccc12	.
Cc1nc(C)c(C(=O)N2CCC(Cc3nc(-c4ccccc4)n[nH]3)CC2)s1	.
CCc1noc(-c2ccn3c(CNC(=O)c4ccc(N(CC)CC)cc4)nnc3c2)n1	.
CC(=O)c1ccccc1NC(=O)CSc1nc(C2CC2)n(-c2ccccc2)n1	.
CC(C)(Oc1nn(CC2CC2)c2ccc(CN3CCCC3)cc12)C(=O)NCC(F)(F)F	35µM
CCc1nn(-c2ccc(OC)cc2)c(Oc2ccccc2F)c1CCC(=O)NC(C)C	.
Cc1ccc(-c2nnc(C3CN(C(=O)C(C)C)CC34CCOCC4)o2)cc1 (stereo not given)	.
Cc1ccc(C(=O)Nc2ccc(Oc3cccc(C(F)(F)F)c3)nc2)cc1	.
Cc1cc(C(=O)NCC2CC2)c2c(C3CCNCC3)noc2n1	.
O=c1cc(-c2ccc(Cl)cc2)oc2cc(O)ccc12	.
Cc1ccc(C)c(C(=O)N[C@@H]2CN(c3ncccn3)C[C@H]2CN(C)C)c1	22µM
CCOC(=O)C1CCCN(C(=O)c2ccc3nccn3c2)C1 (stereo not given)	.
O=C(Nc1cccc2cccnc12)c1ccc(Cl)cc1Cl	.
SMILES	KDM5B inh
CC(C)NC(=O)c1ccc2c(c1)C1(CCN(CC3CC3)C1)CN2Cc1ccccc1 (stereo not given)	28µM
Cc1noc(-c2ccc(OC3CN(C(=O)CC4CCCC4)C3)cc2)n1	.
Cc1nc(NC2CCCCC2)ncc1C(=O)O	32µM
CC1(C)Cc2ccccc2/C(=C/C(=O)Nc2ccc(Cl)cc2Cl)N1	.
O=C(c1ccoc1)N1CCC(Oc2cccnc2)C1 (stereo not given)	.
COc1ccc(S(=O)(=O)N2C[C@@H]3C[C@H](C2)c2ccc(NC(=O)c4ccncc4)c(=O)n2C3)cc1	.
COC[C@@H]1CN(C(=O)c2cc(OC)cc(OC)c2)C[C@H]1C(N)=O	.
COCCOc1ccc2c(n1)CCN(C(=O)c1cc(OC)cc(OC)c1)C2	.
Cc1cc(C)cc(NC(=S)NCCc2ccc(Cl)cc2)c1	.
Cc1cc(S(=O)(=O)Nc2cccc(-c3ccc(N4CCOCC4)nn3)c2)c(C)cc1Cl	.
COc1ccccc1CNc1ccc2nnc(C)n2n1	.
Cc1occc1C(=O)NNS(=O)(=O)c1ccc([N+](=O)[O-])cc1	.
O=C(O)c1cc(NC(=O)c2ccccc2)cc(C(=O)O)c1	.
Cc1ccc2nc(C)cc(=S)n2c1	.
O=C(CCc1ncc(-c2ccccc2F)o1)NCCN1CCOCC1	.
COc1ccc(C(=O)N2CCc3c([nH]c4ccccc34)C2C(F)(F)F)cc1 (stereo not given)	.
O=C1NCCCCCCN(Cc2ccncc2)[C@@H]2CN(S(=O)(=O)Cc3ccccc3)CC[C@H]12	.
O=C(NC1CCCC1)c1ccc2c(c1)N(Cc1ccccc1)C(=O)c1ccccc1S2	.
NC(=O)[C@H](CC1CCCCC1)NC(=O)[C@H]1CNCCN1C(=O)c1cccs1	.
C=CCCC(CN1CCCOCC1)Oc1cc(C#N)ccn1 (stereo not given)	28µM
CCC(C)(C)C1CCc2c(sc(NC(=O)CCl)c2C#N)C1 (stereo not given)	.
COc1ccc(NC(=O)C2CN(S(C)(=O)=O)CC23CCCCC3)c(C)c1 (stereo not given)	.
CN(C)C[C@@H]1CN(c2ccncn2)C[C@H]1NC(=O)c1ccc(C#N)cc1	.
COc1ccc(-c2cn(C)c(=O)n3cc(COc4ccnn4C)nc23)cc1OC	35.5µM
